# Experimental data taken from the supplement of paper PMC4237247.
# Tested on: HeLa
# Experiment: percent cells in G2/M phase; higher = more G2/M arrest
# Conditions: 10 µM; 20 h; hit class: G2/M-phase inhibitor
# Description: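 HTS of 79,827 drug-like compounds at 10 uM. HeLa cells in 384-well plates were treated for 20 h, fixed, stained with Vybrant DyeCycle Green and scanned on an Acumen eX3 cytometer to give per-well cell cycle profiles. Only G2/M hits (>=67% G2/M) are listed.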
row,Structure (SMILES),percent cells in G2/M phase [%]
1,CN1Cc2c(ccc3c2OCO3)[C@@H]2[C@H]1c1cc3c(cc1C[C@@H]2O)OCO3 [Chelidonine monohydrate (+)],72
